# Test results taken from paper PMC7862700, “An all-to-all approach to the identification of sequence-specific readers for epigenetic DNA modifications on cytosine”.
# Legend:
# Assay in all cases: DAPPL (digital affinity profiling via proximity ligation, sequencing); 10 mM Tris-HCl pH 7.5, 50 mM NaCl, 1 mM DTT, 4% glycerol, room temperature, 30 min; GST-TFs on glutathione beads, 16-mer random dsDNA library, 0.1% formaldehyde crosslink after washing; high values mean tight binding
# FLI1 = target: T1, FLI1 (Homo sapiens, UniProt Q01543 1-452); details: protein: recombinant; tags: N-terminal GST; dsDNA, one strand shown
# T1 sequence: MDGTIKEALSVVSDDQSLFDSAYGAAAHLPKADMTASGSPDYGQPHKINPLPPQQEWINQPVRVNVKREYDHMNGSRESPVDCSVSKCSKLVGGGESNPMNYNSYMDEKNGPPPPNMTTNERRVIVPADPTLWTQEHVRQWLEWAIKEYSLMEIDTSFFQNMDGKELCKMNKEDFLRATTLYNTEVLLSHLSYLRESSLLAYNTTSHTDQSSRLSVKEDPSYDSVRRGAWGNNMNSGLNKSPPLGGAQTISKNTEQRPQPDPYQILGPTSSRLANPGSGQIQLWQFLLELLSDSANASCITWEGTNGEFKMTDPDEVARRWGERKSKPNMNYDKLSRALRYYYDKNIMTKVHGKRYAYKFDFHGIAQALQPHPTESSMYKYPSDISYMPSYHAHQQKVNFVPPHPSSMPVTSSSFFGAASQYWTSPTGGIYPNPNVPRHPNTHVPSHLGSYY
# How it was run: (§1)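 Each value of binding signal is a hexamer's read frequency for a factor divided by the same hexamer's frequency in the tag-only sample. Barcoded, bead-captured GST fusions of human transcription factors made in yeast were pooled with that sample and incubated with 200 nmole of a random double-stranded 16-mer DNA library in Tris/NaCl/DTT/glycerol buffer at room temperature for 30 min. Washing, 0.1% formaldehyde crosslinking, proximity ligation, PCR and Illumina NextSeq500 sequencing followed.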
# ELK1 = target: T2, ELK1 (Homo sapiens, UniProt P19419 1-428); details: protein: recombinant; tags: N-terminal GST; dsDNA, one strand shown
# T2 sequence: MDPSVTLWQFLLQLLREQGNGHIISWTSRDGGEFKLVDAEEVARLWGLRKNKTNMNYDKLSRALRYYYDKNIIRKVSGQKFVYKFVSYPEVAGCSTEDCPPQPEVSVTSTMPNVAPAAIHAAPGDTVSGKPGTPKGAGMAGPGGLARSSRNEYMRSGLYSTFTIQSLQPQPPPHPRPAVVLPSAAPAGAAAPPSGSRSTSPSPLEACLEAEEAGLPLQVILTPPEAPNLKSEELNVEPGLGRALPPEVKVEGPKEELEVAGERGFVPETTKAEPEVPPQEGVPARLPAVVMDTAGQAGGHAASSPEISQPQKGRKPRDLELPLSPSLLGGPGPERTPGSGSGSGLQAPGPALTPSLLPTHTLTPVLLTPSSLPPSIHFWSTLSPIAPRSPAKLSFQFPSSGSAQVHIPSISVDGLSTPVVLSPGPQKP
# How it was run: as §1
# GABPA = target: T3, GABPA (Homo sapiens, UniProt Q06546 1-454); details: protein: recombinant; tags: N-terminal GST; dsDNA, one strand shown
# T3 sequence: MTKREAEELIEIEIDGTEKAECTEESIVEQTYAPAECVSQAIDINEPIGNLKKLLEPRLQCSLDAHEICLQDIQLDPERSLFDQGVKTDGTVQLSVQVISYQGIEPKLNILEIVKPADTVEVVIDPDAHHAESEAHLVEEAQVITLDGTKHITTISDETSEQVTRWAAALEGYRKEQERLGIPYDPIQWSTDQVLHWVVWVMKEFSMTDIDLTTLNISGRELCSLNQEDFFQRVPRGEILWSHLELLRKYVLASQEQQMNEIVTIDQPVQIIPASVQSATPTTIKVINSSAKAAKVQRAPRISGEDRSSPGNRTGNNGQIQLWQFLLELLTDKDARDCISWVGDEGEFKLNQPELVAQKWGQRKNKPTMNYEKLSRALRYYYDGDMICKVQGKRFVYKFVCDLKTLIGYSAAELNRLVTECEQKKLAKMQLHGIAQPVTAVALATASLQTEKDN
# How it was run: as §1
# ERG = target: T4, ERG (Homo sapiens, UniProt P11308 1-479); details: protein: recombinant; tags: N-terminal GST; dsDNA, one strand shown
# T4 sequence: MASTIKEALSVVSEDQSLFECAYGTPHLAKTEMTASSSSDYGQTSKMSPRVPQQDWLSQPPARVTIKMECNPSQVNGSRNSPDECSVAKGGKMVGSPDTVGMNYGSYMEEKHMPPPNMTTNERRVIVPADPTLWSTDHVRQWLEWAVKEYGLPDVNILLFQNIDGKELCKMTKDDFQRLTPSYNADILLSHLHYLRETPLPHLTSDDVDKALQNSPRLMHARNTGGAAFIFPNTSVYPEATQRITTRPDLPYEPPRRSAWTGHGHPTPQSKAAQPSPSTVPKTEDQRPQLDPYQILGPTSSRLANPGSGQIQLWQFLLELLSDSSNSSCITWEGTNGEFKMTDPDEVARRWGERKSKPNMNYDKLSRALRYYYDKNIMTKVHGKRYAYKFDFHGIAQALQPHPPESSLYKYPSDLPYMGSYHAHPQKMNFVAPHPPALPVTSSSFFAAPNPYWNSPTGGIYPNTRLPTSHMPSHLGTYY
# How it was run: as §1
# ELF1 = ELF1 (Homo sapiens, UniProt P32519 1-619); details: protein: recombinant; tags: N-terminal GST; dsDNA, one strand shown
# How it was run: as §1
# EHF = target: T5, EHF (Homo sapiens, UniProt Q9NZC4 1-300); details: protein: recombinant; tags: N-terminal GST; dsDNA, one strand shown
# T5 sequence: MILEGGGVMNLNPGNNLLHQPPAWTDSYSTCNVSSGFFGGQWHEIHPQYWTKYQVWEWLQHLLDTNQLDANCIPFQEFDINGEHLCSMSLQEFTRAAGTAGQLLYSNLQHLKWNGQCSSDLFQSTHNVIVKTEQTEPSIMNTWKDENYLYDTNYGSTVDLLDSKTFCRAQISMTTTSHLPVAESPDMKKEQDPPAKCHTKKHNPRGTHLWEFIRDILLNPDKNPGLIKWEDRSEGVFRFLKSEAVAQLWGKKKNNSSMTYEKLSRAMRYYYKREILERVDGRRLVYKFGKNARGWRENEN
# How it was run: as §1
# SPI1 = SPI1 (Homo sapiens, UniProt P17947 1-270); details: protein: recombinant; tags: N-terminal GST; dsDNA, one strand shown
# How it was run: as §1
# SPIB = SPIB (Homo sapiens, UniProt Q01892 1-262); details: protein: recombinant; tags: N-terminal GST; dsDNA, one strand shown
# How it was run: as §1
# ELK3 = target: T6, ELK3 (Homo sapiens, UniProt P41970 1-407); details: protein: recombinant; tags: N-terminal GST; dsDNA, one strand shown
# T6 sequence: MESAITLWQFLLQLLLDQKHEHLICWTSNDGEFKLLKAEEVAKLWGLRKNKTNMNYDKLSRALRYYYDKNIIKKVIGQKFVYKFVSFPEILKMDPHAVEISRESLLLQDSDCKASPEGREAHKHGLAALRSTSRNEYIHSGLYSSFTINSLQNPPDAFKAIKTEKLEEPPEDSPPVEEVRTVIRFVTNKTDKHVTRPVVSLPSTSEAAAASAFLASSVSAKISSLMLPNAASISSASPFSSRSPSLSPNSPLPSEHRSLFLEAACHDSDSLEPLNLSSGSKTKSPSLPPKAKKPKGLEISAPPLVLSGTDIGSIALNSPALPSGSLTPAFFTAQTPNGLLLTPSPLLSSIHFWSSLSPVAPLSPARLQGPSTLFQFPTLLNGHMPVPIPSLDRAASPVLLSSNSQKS
# How it was run: as §1
# FEV = target: T7, FEV (Homo sapiens, UniProt Q99581 1-238); details: protein: recombinant; tags: N-terminal GST; dsDNA, one strand shown
# T7 sequence: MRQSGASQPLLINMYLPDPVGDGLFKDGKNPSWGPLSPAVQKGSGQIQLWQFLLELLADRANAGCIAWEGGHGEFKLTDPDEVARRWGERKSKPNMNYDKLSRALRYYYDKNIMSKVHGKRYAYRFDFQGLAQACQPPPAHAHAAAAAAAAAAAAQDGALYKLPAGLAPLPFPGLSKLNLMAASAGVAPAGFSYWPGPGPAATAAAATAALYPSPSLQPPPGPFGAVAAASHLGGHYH
# How it was run: as §1
# ETV5 = ETV5 (Homo sapiens, UniProt P41161 1-510); details: protein: recombinant; tags: N-terminal GST; dsDNA, one strand shown
# How it was run: as §1
# HSF1 = HSF1 (Homo sapiens, UniProt Q00613 1-529); details: protein: recombinant; tags: N-terminal GST; chain copies: 3; dsDNA, one strand shown
# How it was run: as §1
# SPIC = target: T8, SPIC (Homo sapiens, UniProt Q8N5J4 1-248); details: protein: recombinant; tags: N-terminal GST; dsDNA, one strand shown
# T8 sequence: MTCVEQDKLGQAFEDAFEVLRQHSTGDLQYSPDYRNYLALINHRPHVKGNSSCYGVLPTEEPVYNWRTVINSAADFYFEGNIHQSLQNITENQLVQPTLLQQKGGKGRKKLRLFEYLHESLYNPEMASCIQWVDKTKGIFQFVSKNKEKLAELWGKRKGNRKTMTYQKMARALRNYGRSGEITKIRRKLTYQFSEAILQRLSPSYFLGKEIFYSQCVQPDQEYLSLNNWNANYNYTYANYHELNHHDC
# How it was run: as §1
# ELF4 = ELF4 (Homo sapiens, UniProt Q99607 1-663); details: protein: recombinant; tags: N-terminal GST; dsDNA, one strand shown
# How it was run: as §1
# ELK4 = target: T9, ELK4 (Homo sapiens, UniProt P28324-2 1-405); details: protein: recombinant; tags: N-terminal GST; dsDNA, one strand shown
# T9 sequence: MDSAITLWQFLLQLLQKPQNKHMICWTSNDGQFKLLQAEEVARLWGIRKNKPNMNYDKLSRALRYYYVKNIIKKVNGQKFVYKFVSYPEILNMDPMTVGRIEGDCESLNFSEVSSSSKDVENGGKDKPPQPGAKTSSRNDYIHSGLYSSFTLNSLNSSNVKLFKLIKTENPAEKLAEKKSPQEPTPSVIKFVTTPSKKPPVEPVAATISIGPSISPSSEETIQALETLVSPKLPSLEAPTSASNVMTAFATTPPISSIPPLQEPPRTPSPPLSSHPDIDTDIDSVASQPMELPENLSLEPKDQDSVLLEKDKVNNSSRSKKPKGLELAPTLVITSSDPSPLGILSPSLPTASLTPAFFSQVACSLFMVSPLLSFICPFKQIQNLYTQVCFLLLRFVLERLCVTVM
# How it was run: as §1
# ETV2 = target: T10, ETV2 (Homo sapiens, UniProt O00321 1-342); details: protein: recombinant; tags: N-terminal GST; dsDNA, one strand shown
# T10 sequence: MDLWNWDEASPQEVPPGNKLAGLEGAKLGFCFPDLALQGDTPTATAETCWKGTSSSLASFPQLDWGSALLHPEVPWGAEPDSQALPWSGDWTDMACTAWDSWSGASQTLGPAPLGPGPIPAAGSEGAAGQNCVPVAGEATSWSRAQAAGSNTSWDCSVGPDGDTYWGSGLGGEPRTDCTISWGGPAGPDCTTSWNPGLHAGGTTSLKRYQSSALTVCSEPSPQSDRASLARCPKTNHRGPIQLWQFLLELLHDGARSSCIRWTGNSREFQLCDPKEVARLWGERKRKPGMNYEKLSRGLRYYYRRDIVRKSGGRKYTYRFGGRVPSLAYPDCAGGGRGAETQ
# How it was run: as §1
# ELF3 = target: T11, ELF3 (Homo sapiens, UniProt P78545 1-371); details: protein: recombinant; tags: N-terminal GST; dsDNA, one strand shown
# T11 sequence: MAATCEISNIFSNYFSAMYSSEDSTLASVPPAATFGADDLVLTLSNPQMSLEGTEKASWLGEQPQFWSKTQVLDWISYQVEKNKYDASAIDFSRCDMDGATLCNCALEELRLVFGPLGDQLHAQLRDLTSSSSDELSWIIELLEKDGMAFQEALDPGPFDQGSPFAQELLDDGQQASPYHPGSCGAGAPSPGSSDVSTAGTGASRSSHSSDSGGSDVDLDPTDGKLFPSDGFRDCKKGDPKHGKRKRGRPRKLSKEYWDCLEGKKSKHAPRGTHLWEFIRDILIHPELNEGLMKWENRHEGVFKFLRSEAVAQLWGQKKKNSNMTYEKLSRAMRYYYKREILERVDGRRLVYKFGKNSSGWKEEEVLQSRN
# How it was run: as §1
# CRX = CRX (Homo sapiens, UniProt O43186 1-299); details: protein: recombinant; tags: N-terminal GST; dsDNA, one strand shown
# How it was run: as §1
# ETV1 = ETV1 (Homo sapiens, UniProt P50549 1-477); details: protein: recombinant; tags: N-terminal GST; dsDNA, one strand shown
# How it was run: as §1
# Sequence of ETV5 (P41161 whole entry): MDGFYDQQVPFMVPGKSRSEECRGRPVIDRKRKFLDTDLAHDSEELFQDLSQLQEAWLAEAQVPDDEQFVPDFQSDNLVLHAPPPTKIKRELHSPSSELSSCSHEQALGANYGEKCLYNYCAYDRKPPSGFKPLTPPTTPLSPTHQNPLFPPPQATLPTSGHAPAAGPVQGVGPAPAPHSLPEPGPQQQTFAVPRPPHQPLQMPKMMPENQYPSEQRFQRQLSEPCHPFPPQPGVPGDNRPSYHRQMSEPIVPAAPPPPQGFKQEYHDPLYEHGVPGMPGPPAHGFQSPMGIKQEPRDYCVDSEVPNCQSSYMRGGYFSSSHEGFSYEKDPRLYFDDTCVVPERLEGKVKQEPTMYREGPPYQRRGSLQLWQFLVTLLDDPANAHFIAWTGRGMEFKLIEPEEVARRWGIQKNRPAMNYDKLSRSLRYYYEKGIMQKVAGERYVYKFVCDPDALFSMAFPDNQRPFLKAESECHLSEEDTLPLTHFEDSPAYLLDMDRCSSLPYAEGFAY
# Sequence of ELF1 (P32519 whole entry): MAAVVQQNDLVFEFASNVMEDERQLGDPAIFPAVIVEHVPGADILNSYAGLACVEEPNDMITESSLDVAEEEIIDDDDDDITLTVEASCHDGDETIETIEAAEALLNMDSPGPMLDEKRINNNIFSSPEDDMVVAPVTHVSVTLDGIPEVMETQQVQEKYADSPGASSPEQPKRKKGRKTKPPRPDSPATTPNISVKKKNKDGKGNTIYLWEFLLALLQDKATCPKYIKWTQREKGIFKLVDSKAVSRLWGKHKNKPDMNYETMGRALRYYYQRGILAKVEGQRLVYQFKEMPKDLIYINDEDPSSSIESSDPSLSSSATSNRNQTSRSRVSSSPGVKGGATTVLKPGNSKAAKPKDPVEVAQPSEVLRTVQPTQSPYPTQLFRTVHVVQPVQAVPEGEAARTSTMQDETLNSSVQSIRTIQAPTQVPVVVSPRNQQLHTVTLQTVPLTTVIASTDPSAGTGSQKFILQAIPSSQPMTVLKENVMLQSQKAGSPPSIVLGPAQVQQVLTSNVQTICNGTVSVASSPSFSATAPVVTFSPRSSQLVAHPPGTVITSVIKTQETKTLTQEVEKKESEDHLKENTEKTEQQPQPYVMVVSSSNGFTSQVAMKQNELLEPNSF
# Sequence of ELF4 (Q99607 whole entry): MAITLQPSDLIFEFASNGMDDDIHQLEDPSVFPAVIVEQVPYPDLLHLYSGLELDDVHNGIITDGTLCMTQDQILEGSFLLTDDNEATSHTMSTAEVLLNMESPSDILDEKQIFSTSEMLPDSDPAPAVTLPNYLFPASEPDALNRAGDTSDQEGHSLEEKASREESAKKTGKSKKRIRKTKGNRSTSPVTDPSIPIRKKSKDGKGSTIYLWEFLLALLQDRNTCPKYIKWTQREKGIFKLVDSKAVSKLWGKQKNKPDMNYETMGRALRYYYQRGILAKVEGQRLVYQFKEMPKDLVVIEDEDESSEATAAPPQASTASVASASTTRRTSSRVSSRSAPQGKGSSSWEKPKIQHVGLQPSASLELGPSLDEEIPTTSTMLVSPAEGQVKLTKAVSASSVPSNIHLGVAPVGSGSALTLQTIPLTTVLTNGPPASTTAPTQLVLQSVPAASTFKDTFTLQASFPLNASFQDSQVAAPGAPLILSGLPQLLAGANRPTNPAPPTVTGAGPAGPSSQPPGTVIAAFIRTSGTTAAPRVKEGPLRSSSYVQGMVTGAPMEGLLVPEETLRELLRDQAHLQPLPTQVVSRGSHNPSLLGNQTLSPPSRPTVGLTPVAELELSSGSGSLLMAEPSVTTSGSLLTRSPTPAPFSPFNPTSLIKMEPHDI
# Sequence of SPIB (Q01892 whole entry): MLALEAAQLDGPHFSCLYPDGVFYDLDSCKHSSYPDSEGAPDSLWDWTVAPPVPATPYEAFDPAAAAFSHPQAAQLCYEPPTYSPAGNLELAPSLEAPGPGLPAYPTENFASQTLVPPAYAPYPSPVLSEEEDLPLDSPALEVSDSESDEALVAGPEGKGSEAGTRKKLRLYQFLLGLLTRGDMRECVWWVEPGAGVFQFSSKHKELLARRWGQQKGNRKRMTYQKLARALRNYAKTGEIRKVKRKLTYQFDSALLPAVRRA
# Sequence of HSF1 (Q00613 whole entry): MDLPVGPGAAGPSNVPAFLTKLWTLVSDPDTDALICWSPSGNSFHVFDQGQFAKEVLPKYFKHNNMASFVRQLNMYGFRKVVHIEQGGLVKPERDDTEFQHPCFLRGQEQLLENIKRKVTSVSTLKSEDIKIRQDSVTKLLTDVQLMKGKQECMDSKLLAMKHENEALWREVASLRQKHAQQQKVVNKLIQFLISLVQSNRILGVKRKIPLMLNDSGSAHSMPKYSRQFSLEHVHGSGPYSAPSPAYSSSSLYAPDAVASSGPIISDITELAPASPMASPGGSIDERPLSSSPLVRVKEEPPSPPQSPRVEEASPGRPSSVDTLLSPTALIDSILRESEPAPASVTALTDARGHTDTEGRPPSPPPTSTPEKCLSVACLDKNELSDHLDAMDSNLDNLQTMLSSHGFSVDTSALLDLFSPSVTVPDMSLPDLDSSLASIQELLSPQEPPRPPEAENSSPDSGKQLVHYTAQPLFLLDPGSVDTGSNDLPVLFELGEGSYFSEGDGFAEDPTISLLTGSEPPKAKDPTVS
# Sequence of CRX (O43186 whole entry): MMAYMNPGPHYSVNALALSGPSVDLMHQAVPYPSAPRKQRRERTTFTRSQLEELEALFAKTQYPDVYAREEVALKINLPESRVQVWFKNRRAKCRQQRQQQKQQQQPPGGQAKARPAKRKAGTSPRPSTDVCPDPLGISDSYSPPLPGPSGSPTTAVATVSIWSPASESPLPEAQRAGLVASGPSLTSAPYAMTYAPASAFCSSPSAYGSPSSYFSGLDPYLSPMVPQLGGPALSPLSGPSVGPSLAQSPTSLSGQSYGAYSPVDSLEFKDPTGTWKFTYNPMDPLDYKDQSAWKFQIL
# Sequence of ETV1 (P50549 whole entry): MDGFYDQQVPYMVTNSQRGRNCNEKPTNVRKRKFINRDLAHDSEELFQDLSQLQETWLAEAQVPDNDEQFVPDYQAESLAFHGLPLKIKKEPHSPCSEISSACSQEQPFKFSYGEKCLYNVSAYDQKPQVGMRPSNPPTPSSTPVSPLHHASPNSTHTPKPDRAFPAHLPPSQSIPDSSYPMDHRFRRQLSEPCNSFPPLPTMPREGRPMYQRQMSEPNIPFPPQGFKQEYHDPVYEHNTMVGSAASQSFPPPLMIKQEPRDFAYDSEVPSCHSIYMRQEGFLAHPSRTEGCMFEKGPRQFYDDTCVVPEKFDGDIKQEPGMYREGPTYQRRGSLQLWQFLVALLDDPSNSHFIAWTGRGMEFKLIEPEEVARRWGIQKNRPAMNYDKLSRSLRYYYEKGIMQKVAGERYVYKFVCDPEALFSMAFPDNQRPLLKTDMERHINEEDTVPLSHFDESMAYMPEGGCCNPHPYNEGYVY
sequence,measurement,setting,value
TATCTA,binding signal,FLI1,"1.18 fold enrichment (6-mer frequency, TF over GST control)"
same,binding signal,ELK1,"1.23 fold enrichment (6-mer frequency, TF over GST control)"
same,binding signal,GABPA,"1.35 fold enrichment (6-mer frequency, TF over GST control)"
same,binding signal,ERG,"1.18 fold enrichment (6-mer frequency, TF over GST control)"
same,binding signal,ELF1,"1.18 fold enrichment (6-mer frequency, TF over GST control)"
same,binding signal,EHF,"1.2 fold enrichment (6-mer frequency, TF over GST control)"
same,binding signal,SPI1,"1.27 fold enrichment (6-mer frequency, TF over GST control)"
same,binding signal,SPIB,"1.28 fold enrichment (6-mer frequency, TF over GST control)"
same,binding signal,ELK3,"1.28 fold enrichment (6-mer frequency, TF over GST control)"
same,binding signal,FEV,"1.19 fold enrichment (6-mer frequency, TF over GST control)"
same,binding signal,ETV5,"1.14 fold enrichment (6-mer frequency, TF over GST control)"
same,binding signal,HSF1,"1.66 fold enrichment (6-mer frequency, TF over GST control)"
same,binding signal,SPIC,"1.19 fold enrichment (6-mer frequency, TF over GST control)"
same,binding signal,ELF4,"1.22 fold enrichment (6-mer frequency, TF over GST control)"
same,binding signal,ELK4,"1.2 fold enrichment (6-mer frequency, TF over GST control)"
same,binding signal,ETV2,"1.25 fold enrichment (6-mer frequency, TF over GST control)"
same,binding signal,ELF3,"1.34 fold enrichment (6-mer frequency, TF over GST control)"
same,binding signal,CRX,"1.73 fold enrichment (6-mer frequency, TF over GST control)"
same,binding signal,ETV1,"1.14 fold enrichment (6-mer frequency, TF over GST control)"
